Source: PubChem (several laboratories)
EBV LMP1 NFkB: Epstein-Barr LMP1 NF-kappaB reporter inhibition; inhibition, % at 12.5 µM; LMP1-induced NF-kappaB luciferase reporter cells, luminescence; actives 0.69% (n = 350,000); in the data active means inhibition above about 41%; inconclusive means no clear call, values can overlap the other calls;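 further: 0% = neutral control wells and 100% = reference inhibitor control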
KKLEB tox: counter-screen for CF NF-kB inhibitors: cytotoxicity; KKLEB CF airway cells viability, ATPlite luminescence, overnight; stronger effect = lower value; cells stimulated with P. aeruginosa culture filtrate; activity change (cytotoxicity), % at 5 µM; actives 0.36% (n = 360,000); AID 602141;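 active means corrected activity change at or below -50% at 5 µM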
Peg3 prom inh: reduces Peg3 promoter-driven luciferase expression in HeLa. HeLa PEG-Prom luciferase reporter, luminescence, overnight. inhibition, % at 20 µM. AID 588405. actives 1.7% (n = 360,000);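 active means inhibition of at least 50% at 20 µM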
Shn3 inh set2: Schnurri-3 reporter inhibition in Clone20 osteoblasts. Clone20 osteoblast Shn3 3'UTR firefly luciferase, 24 h. inhibition, % at 12.5 µM. actives 0.52% (n = 360,000);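 active means mean inhibition of at least 75% with every replicate also reaching 75%; inconclusive means mean inhibition at least 75% but some replicate below; inactive means mean inhibition below 75%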;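 further: 0% = median of neutral control wells and 100% = pilot-screen positive control compound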
CF NFkB block: blocks PAF-induced NF-kB reporter in cystic fibrosis cells; KKLEB NF-kB-GFP reporter, GFP fluorescence overnight; inhibition, % at 5 µM; actives 0.86% (n = 360,000); AID 588850;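 active means at least 50% inhibition at 5 µM, scaled per plate between neutral and stimulator controls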;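 further: PAF is a Pseudomonas aeruginosa culture filtrate used as stimulus; plate controls were PAF-stimulated DMSO wells for no effect and unstimulated DMSO wells for full effect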
TRPM1 prom inh: MITF TRPM1 promoter inhibition in SK-MEL-5 cells. SK-MEL-5 TRPM1 promoter luciferase, 24 h. actives 0.83% (n = 330,000). inhibition, % at 12.5 µM;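 active means mean inhibition across replicates of 60% or more, whatever share of single replicates reaches that level; inconclusive means some that reach 60%, reason not given; inactive means mean inhibition across replicates below 60%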
* marks the source's active call; other numbers are inactive results; ? = inconclusive; · = no result shown; ! = not confirmed by another sample. Most compounds without a hit are left out; they make up all but 2.9% or so of the library.

SMILES	EBV LMP1 NFkB	KKLEB tox	Peg3 prom inh	Shn3 inh set2	CF NFkB block	TRPM1 prom inh
N#Cc1ccc(C(=O)N2CCC3CC2c2cc(N4CCCCC4)ccc23)cc1 (stereo not drawn)	-6	-2	-1	19	-7	·
Cc1ccc(C)c2nc3sc(C(=O)N4CCOCC4)c(N)c3cc12	-26	-21	-223	-14	5	-43
Nc1cc2[nH]c(=O)c3ccccc3c2cc1Br	-11	7	2	0	-71	8
Cc1c(CCOC(=O)c2ccc(Cl)cc2Cl)sc[n+]1CC(=O)c1ccc(Br)cc1	-1	-6	-70	-31	23	59
Cc1ccc2oc(-c3cccc(N)c3)nc2c1	-16	-1	-100	1	-48	1
Cc1nc2cc(N3CCCCC3)c(NC(=O)c3ccncc3)cc2c(=O)n1Cc1ccccc1	5	-7	86*	-5	15	5
CC[n+]1ccc(/C=C/c2ccc(N(C)C)cc2)c2ccccc21	?	-13	50	88*	-50	88*
C[C@@H]1CN([C@H](C)CO)C(=O)c2cc(NC(=O)Nc3ccc(F)cc3)ccc2O[C@@H](C)CCCCO[C@H]1CN(C)Cc1ccc(C(=O)O)cc1	2	16	-6	-3	-9	·
COc1ccccc1C(=O)NCCCNc1nc2cc(C)cc(C)c2cc1C#N	3	-14	24	15	20	·
COc1ccc(S(=O)(=O)N2CCOCC2)cc1NC(=O)c1ccc(Cl)cc1	3	-1	6	2	-11	-8
CN(C)c1ncnc2c1ncn2[C@H]1CN(Cc2ccc3c(c2)OCO3)C[C@@H](CO)O1	·	9	5	-1	-19	·
CSc1ncc(Cl)c(C(=O)Nc2ccc(NC(C)=O)cc2)n1	-4	8	-4	-77	-16	-14
CC1CCCC=CC2CC(OC(=O)CN(C)C)CC2C(O)C=CC(=O)O1 (stereo not drawn)	-91	-41	55*	63	71*	76*
CC(C)(C)c1ccc(C(=O)Nc2ccc(Cl)cc2)cc1	-28	-1	-183	-130	-24	-107
Cc1cc(C)n(CCC(=O)N/N=C/c2c(O)ccc3ccccc23)n1	56*	0	65*	97*	-7	?
CCN(CC)CCNC(=O)CSc1c2c(nc3cc(Cl)ccc13)CCCC2	8	-10	78*	84	15	-22
Cc1cc(C)c2nc(C)cc(Nc3ccc(C(=O)NCCO)cc3)c2c1	-7	-2	-4	·	-21	0
Cc1ccc(-c2nn(-c3ccccc3)cc2CNCc2ccccc2)cc1	-13	-16	53*	44	11	-4
Cc1ccc(NN2C(=O)C=C(c3ccccc3)C2=O)cc1	·	-22	85*	-1	38	·
CC1(C(=O)NS(=O)(=O)c2cccc(F)c2)CCN1C(=O)Cc1cccs1 (stereo not drawn)	·	-6	-10	-2	14	·
C[C@@H]1CCCCO[C@@H](CN(C)C(=O)CCCN(C)C)[C@@H](C)CN([C@H](C)CO)C(=O)c2cc(N(C)C)ccc2O1	·	1	-9	-11	6	·
COc1cccc2cc(-c3nnc(-c4ccccc4)o3)c(=O)oc12	50*	-5	-23	16	-12	4
O=C1c2cccc3c([N+](=O)[O-])ccc(c23)C(=O)N1O	2	13	21	-2	-21	50
CCC(C)Nc1nc(-c2cccc(OC)c2O)nc2ccccc12 (stereo not drawn)	-2	9	54*	30	-3	3
CCCNC(=O)c1cc(C2CCCN(C(=O)C3CC3)C2)on1 (stereo not drawn)	·	-3	-110	-54	-24	·
SMILES	EBV LMP1 NFkB	KKLEB tox	Peg3 prom inh	Shn3 inh set2	CF NFkB block	TRPM1 prom inh
CN(CCOC(=O)/C=C/c1ccccc1)C(C)(C)C	-4	-1	-5	1	-2	-2
CN(CC1CCCO1)S(=O)(=O)c1ccc(C(=O)Nc2nc(-c3ccccn3)cs2)cc1 (stereo not drawn)	27	27	54*	90*	-21	56
Cc1ccc(NC(=O)C2(C)CCCN(C(C)C)C2)cc1C (stereo not drawn)	·	7	1	7	-5	·
C=CCN1CCN(C(=O)CCc2ccccc2)CC1	87*	4	-4	-2	1	15
COc1ccccc1N1CCN(C(=O)c2ccc3nc(-c4ccco4)c(-c4ccco4)nc3c2)CC1	8	-36	52*	24	17	8
O=C(/C=C/c1ccc(Cl)c([N+](=O)[O-])c1)Nc1cccc(NC(=O)c2ccco2)c1	7	6	114*	10	6	-10
O=c1c2ccccc2sn1-c1cccc(Cl)c1	-1	-2	-42	-15	60*	·
O=C(NC(=S)Nc1cc(-c2nc3ccccc3[nH]2)ccc1Cl)c1ccc2c(c1)OCO2	11	-37	100*	25	-9	55
Cc1ccc(S(=O)(=O)Nc2cccc3cccnc23)cc1	-8	6	109*	27	57*	83*
CC(C)Cn1c([N+](=O)[O-])nc2c1c(=O)[nH]c(=O)n2C	-3	2	17	·	49	40
Cc1ccc(-n2cc(CNCCc3cscn3)c(-c3ccc(F)cc3)n2)cc1	8	-6	-23	31	-2	46
COc1ccccc1-c1noc(CCCC(=O)NC2CCCC2)n1	-5	-3	-7	0	3	14
CCCCCc1cc(=O)oc2c(C(CCN3CCCCC3)c3ccc4c(c3)OCO4)c(OC)cc(OC)c12 (stereo not drawn)	-11	-11	96*	-16	13	84*
CCC(=O)N1CCN(c2ccccc2NC(=O)COc2cc(C)ccc2C(C)C)CC1	4	-3	52*	21	8	6
Cc1cc(C(=O)N2CCCC2(C)C(=O)NCC(C)C)nn1C(C)(C)C (stereo not drawn)	·	15	-2	-5	-3	·
CNC[C@@H]1OCc2ccccc2-c2c(n(C)c3ccccc23)C(=O)N([C@H](C)CO)C[C@@H]1C	5	-5	-20	3	10	·
O=C(C=P(c1ccccc1)(c1ccccc1)c1ccccc1)c1ccccc1-c1ccccc1C(=O)C=P(c1ccccc1)(c1ccccc1)c1ccccc1	38	-79*	99*	73	91*	82*
Cc1cc(/C=C\c2ccc3cc(N(C)C)ccc3[n+]2C)c(C)n1-c1ccccc1	52*	-14	64*	95*	-37	101*
CC(C)(C)OC(=O)NCc1ccc(CNC(=O)c2[nH]cnc2C(=O)NCC(=O)OCc2ccccc2)cc1	5	-2	52*	12	-6	-2
O=C(Cn1c(COc2ccccc2)nc2ccccc21)Nc1cc(Cl)ccc1Cl	-78	-46	54*	14	41	0
